Screens deposited in PubChem BioAssay by National Center for Advancing Translational Sciences (NCATS).
Shiga inhibitor: blocks Shiga toxin action in Vero cells; Vero cells, Shiga toxin protein synthesis inhibition reporter; inhibition, % at 38.7 µM; 9.2% of 290,000 active; AID 2315; in the data active = inhibition mostly above about 28%, no sharp cut-off; inactive = mostly below about 43%
AmpC inh no detg: blocks E. coli AmpC beta-lactamase in detergent-free assay. 0.52% of 330,000 active. P00811. AmpC nitrocefin hydrolysis, absorbance 480 nm, 0.0001% Triton. Potency, µM (series often up to 57.1 µM), most hits filed as inhibitors; active = well fitted curve in the direction sought with a large enough effect; inconclusive = small, poorly fitted or top-dose-only effect, or another doubt; inactive = no such curve, though single readings can be large; an effect the other way counts as inactive or inconclusive; note: nearly all actives have a fitted effect of over 20% in size
Target sequence (P00811 whole entry, looked up): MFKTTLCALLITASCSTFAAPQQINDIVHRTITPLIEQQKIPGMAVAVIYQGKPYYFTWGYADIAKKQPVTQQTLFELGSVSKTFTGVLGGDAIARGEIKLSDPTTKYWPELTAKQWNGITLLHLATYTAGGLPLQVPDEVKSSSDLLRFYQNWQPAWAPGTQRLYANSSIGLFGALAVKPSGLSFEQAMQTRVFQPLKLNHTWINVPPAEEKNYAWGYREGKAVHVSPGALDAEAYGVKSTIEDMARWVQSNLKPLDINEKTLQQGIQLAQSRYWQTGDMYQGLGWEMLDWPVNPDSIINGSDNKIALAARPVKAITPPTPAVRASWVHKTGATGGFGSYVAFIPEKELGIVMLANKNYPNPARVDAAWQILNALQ
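AmpC (5.3 nM in the dispensed reagent) in 20 mM phosphate pH 7.0 with 0.01% (detergent screen) or 0.0001% Triton X-100 was preincubated with compounds for 15 min at room temperature. Nitrocefin was then added from an 800 uM solution, and hydrolysis was followed at 480 nm.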
NS1 inh: blocks influenza NS1 protein function; 0.4% of 270,000 active; Potency, µM (series often up to 46.1 µM); note: actives are rising curves; nearly all actives have a fitted effect of over 50% in size
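A cell-based growth assay was used: compounds that relieve NS1-induced slow growth of budding yeast raise OD600. Assay medium was yeast nitrogen base with ammonium sulphate and -URA supplement, pH 6.0, with 2% galactose.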
AmpC inh detg: inhibitors of E. coli AmpC beta-lactamase with detergent; P00811; Potency, µM (top dose mostly 114 µM), actives largely listed as inhibitors; 0.041% of 370,000 active; AmpC hydrolysis of nitrocefin, absorbance 480 nm, 0.01% Triton; active = well fitted curve in the direction sought with a large enough effect; inconclusive = small, poorly fitted or top-dose-only effect, or another doubt; inactive = no such curve, though single readings can be large; an effect the other way counts as inactive or inconclusive; note: nearly all actives have a fitted effect of over 25% in size
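AmpC (5.3 nM in the dispensed reagent) in 20 mM phosphate pH 7.0 with 0.01% (detergent screen) or 0.0001% Triton X-100 was preincubated with compounds for 15 min at room temperature. Nitrocefin was then added from an 800 uM solution, and hydrolysis was followed at 480 nm.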
CHX counter-1: counter-screen hit for Shiga toxin inhibitors, cycloheximide; cell reporter, cycloheximide protein synthesis inhibition counterscreen; max response, %; 12% of 300,000 active; AID 2314; in the data active = max response mostly above about 13%, no sharp cut-off; inactive = mostly below about 14%; note: read at 38.3 µM for the half of the compounds with a filed dose
CHX counter-2: counter-screen for Shiga toxin inhibitors: cycloheximide protein synthesis block. shares compounds with Shiga inhibitor. Cycloheximide counterscreen, protein synthesis reporter, Shiga toxin assay. Potency, µM (top dose mostly 38.3 µM), hits mostly activators. 3% of 510 active
Numbers stand for hits; . = inactive; ? = inconclusive; / = not tested or not shown; + = active, no number. The sample as a whole holds a higher share of hits than the screen did. Unless noted, calls come from the whole dose curve.

SMILES	Shiga inhibitor	AmpC inh no detg	NS1 inh	AmpC inh detg	CHX counter-1	CHX counter-2
O=C(Nc1cc2c(cc1C(=O)c1ccccc1Cl)OCCO2)c1ccccc1	/	/	/	.	/	/
CNc1ccc(/C=C(\CCC(=O)O)c2nc3ccccc3s2)cc1[N+](=O)[O-]	65	.	.	?	.	.
Cc1cccc(NC(=O)Cn2nnc(C(=O)Nc3ccccc3Br)c2N)c1C	/	/	/	.	/	/
Cc1ccc(-n2c(C)c(C)c3c(N)ncnc32)cc1	34	.	.	.	.	.
CCCN(C(=O)c1cc2c(s1)-c1ccccc1SC2)c1ccccc1F	/	/	/	.	/	/
Cc1cc(C)c2nc(-c3ccccn3)cc(C(=O)NCc3ccco3)c2c1	10	/	.	.	.	?
CCn1cc(C(=O)NCc2ccccc2Cl)cn1	+	.	.	.	.	.
CC(C)NC(=O)c1ccc(OC2CSC2)cc1	29	.	.	?	.	?
CCOC(=O)c1noc2ncnc(Nc3ccc(F)cc3F)c12	/	/	/	.	/	/
O=C(CSc1nnc(-c2ccccn2)o1)Nc1ccccc1C(F)(F)F	63	.	.	.	.	.
CN(/N=C/c1c[nH]c2ccccc12)c1cnn(-c2ccc(F)c(Cl)c2)c(=O)c1Cl	.	.	.	?	.	/
COc1ccccc1C(=O)NNC(=O)c1ccncc1	.	.	/	.	.	/
O=C(NCCN1CCOCC1)C(=O)NCC1OCCN1S(=O)(=O)c1ccccc1 (stereo unspecified)	12	.	.	.	.	.
O=C(Nc1ccccc1)c1ccccc1O	59	.	.	?	.	22µM
CCN1CCN(C(=O)c2ccc3c(=O)n(CCC4=CCCCC4)c(=O)[nH]c3c2)CC1	29	.	.	.	.	?
O=C1c2cccc3cccc(c23)C(=O)N1OS(=O)(=O)c1ccccc1	.	?	.	.	.	/
Cc1cc(NC(=O)c2ccc(Br)o2)ccc1NC(=O)c1ccco1	61	.	.	.	.	.
Cc1c(C(=O)Nc2ccc(-c3nnc4n3CCCCC4)cc2)oc2ccc(Br)cc12	14	.	?	.	.	?
Cc1nn(-c2ccc(Cl)cc2)c(N)c1C(O)(CSc1nccn1C)C(F)(F)F (stereo unspecified)	69	.	.	.	.	.
O=C1c2ccccc2C(=O)c2c1ccc1c(=O)n(C3CCCCC3)[nH]c21	27	.	.	?	.	.
NS(=O)(=O)c1ccc(CCNC(=O)c2ccc(NC3=NC4CS(=O)(=O)CC4S3)cc2)cc1 (stereo unspecified)	114	.	.	.	.	.
Cc1ccc(NC(=O)c2ccc(Cn3cc(Br)cn3)o2)cc1	38	.	.	.	.	.
Cc1cc(C(=O)NC(C)C2CCCO2)cs1 (stereo unspecified)	.	.	.	.	.	/
CC(C)(C)c1cc(CCC(=O)N2CCC2)cc(C(C)(C)C)c1O	14	.	.	.	.	.
Cc1cccc(C(=O)NCC(=O)OCc2cc(=O)n3nc(C4CCCCC4)sc3n2)c1	/	/	/	.	/	/
SMILES	Shiga inhibitor	AmpC inh no detg	NS1 inh	AmpC inh detg	CHX counter-1	CHX counter-2
COc1cccc(-c2noc(CCC(=O)NCCc3ccccc3)n2)c1	49	.	.	?	.	.
Cc1ccc(N2C(=O)C(F)(F)C2c2ccccc2)cc1 (stereo unspecified)	.	.	/	.	.	/
O=C(COc1ncnc2ccccc12)NCCC1=CCCCC1	41	.	.	.	.	.
CC(C)CNC(=O)c1noc2c1CCCC2	51	.	?	?	.	.
Cc1cc(N2CCCCCC2)nc(-c2ccccc2O)n1	59	.	.	.	.	.
O=C(c1ccco1)N1CCN(c2nc(C3CC3)nc3c2nnn3Cc2ccccc2Cl)CC1	+	.	.	.	.	.
CC1CN(C(=O)c2ccc(COc3ccccc3Cl)o2)CC(C)O1 (stereo unspecified)	.	.	.	.	.	/
Cc1ccc(Nc2c(-c3ccc(C)s3)nc3ncccn23)cc1	/	/	/	.	/	/
CN(C)C(=O)c1ccc(NC(=O)COC(=O)C2CCN(S(=O)(=O)c3ccc4c(c3)OCCO4)CC2)cc1	/	.	/	?	/	/
Cc1nnc(SCc2nnc(-c3cccs3)o2)n1Cc1ccccc1	.	.	/	.	.	/
O=C(/C=C/c1cn(CC(O)CN2CCCCC2)c2ccccc12)c1cccs1 (stereo unspecified)	32	.	.	.	.	.
O=C(Nc1ccccc1)c1ccc[nH]1	40	.	.	.	.	.
O=C(Cc1ccc(F)cc1)Nc1cccc2cccnc12	36	.	.	.	.	.
Cc1n[nH]c(C)c1CN(C)C(=O)c1cc(COc2ccc(F)c(F)c2)on1	.	.	.	.	.	/
CC1CCN(C(=O)c2nc[nH]c2C(=O)N2CCC(C)CC2)CC1	/	.	/	.	/	/
CCOC(=O)c1ccc(CN(Cc2ccc(F)cc2)S(=O)(=O)c2ccc(F)c(C(=O)Nc3ccccc3C(F)(F)F)c2)cc1	/	/	/	.	/	/
O=C(CC(c1ccccc1)c1cc(Cl)ccc1O)N1CCCC1 (stereo unspecified)	57	.	.	.	.	.
CC[N+](CC)(CCO)CCCN1C(=O)C2CC=C(Cl)CC2C1=O (stereo unspecified)	143	.	.	?	.	.
C=CCn1c(=S)[nH]c2cc(-c3ccccc3)sc2c1=O	39	.	?	.	.	?
COc1ccc(NC(=O)NCc2ccc3c(c2)OCO3)cc1	.	.	.	.	.	/
Cc1ccc2c(c1)N(C(=O)CCC(=O)NC1CCCCCC1)CCO2	.	.	.	.	.	/
CC(C)OCCCNC(=S)NNC(=O)C(c1ccccc1)c1ccccc1	.	.	.	.	.	/
O=C(Cn1nc(Cc2cccnc2)c2ccccc2c1=O)Nc1ccc(F)c(Cl)c1	/	/	/	.	/	/
Cc1cc(NC(=O)Cc2ccccc2)cc(-c2nc3ccccc3o2)c1O	/	/	/	.	/	/
Cc1ccc(-c2csc(NC(=O)c3ccc(C)o3)n2)cc1	71	.	.	?	.	.
SMILES	Shiga inhibitor	AmpC inh no detg	NS1 inh	AmpC inh detg	CHX counter-1	CHX counter-2
CCn1c(SCC(=O)Nc2cc(C)on2)nnc1-c1cccc(C)c1	93	.	.	.	.	.
COc1ccc(-c2cn3nc(SCC(=O)Nc4cc(C)cc(C)c4)ccc3n2)cc1	/	/	/	.	/	/
CCCCC(=O)NS(=O)(=O)c1ccc(N=NN(CC)CC)cc1	.	.	.	.	.	/
CC(/C=N/n1c(-c2ccco2)n[nH]c1=S)=C\c1ccco1	.	.	.	.	.	/
CC(C)Oc1ccc(C(=O)NC(Cc2c[nH]c3ccccc23)C(=O)NN)cc1 (stereo unspecified)	37	.	.	.	.	.
COCCCNC(=O)NC(=O)c1ccccc1	18	.	.	?	.	.
O=C(COCc1cc(-c2ccc3c(c2)OCO3)on1)N1CCN(c2ccccc2)CC1	40	.	.	.	.	.
CNC(=O)CSc1nnc(-c2cc(C)cc(C)c2)o1	27	.	.	.	.	.
O=C(NCc1ccccc1Cl)c1cnc2ccccc2n1	46	.	.	.	.	.
